# According to PubChem BioAssay (NCI):
# This is part of a sample that, as a whole, favours compounds with a hit. Of some 79,000 tested, about 15% had one in any assay. Values without a mark were called inactive. The source made the active and inactive calls. Cut-off read from the data, not from the text of the source: active = growth inhibition above about 70%; inactive = the rest.
# What was measured:
# [1] = NCI Yeast Anticancer Drug Screen. Data for the rad50 strain (AID 155);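 note: 0% = growth of vehicle-only cultures of the same strain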; conditions: S. cerevisiae rad50 strain growth inhibition; at 50.0 µM; stronger effect = higher value
# Summary of the method: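 DNA repair mutant yeast, compound exposure, growth read-out; inhibition is taken relative to vehicle.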
# [2] = NCI Yeast Anticancer Drug Screen. Data for the mec2-1 strain (AID 157); conditions: S. cerevisiae mec2-1 strain, at 50.0 µM, stronger effect = higher value
# Summary of the method: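 Readout is yeast growth inhibition, normalised to vehicle-treated controls, in the mec2-1 strain exposed to compound.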
# [3] = NCI Yeast Anticancer Drug Screen. Data for the sgs1 mgt1 strain (AID 161);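 note: 0% = growth of cultures given vehicle only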; conditions: S. cerevisiae sgs1 mgt1 strain, at 50.0 µM, stronger effect = higher value
# Summary of the method: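 Yeast cells carrying a defined DNA-repair defect were exposed to test compounds. Growth inhibition was measured relative to vehicle-treated controls.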
# [4] = NCI Yeast Anticancer Drug Screen. Data for the cln2 rad14 strain (AID 165);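 note: 0% = growth equal to vehicle treated cultures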; conditions: S. cerevisiae cln2 rad14 strain, at 50.0 µM, stronger effect = higher value
# Summary of the method: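 Relative to vehicle controls, growth inhibition of compound-treated cln2 rad14 yeast was recorded.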
# [5] = NCI Yeast Anticancer Drug Screen. Data for the bub3 strain (AID 167); conditions: S. cerevisiae bub3 mutant strain, at 50.0 µM, stronger effect = higher value
# Summary of the method: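 In this screen, a yeast mutant lacking normal mitotic checkpoint function is challenged with compound. Relative growth versus vehicle gives the inhibition value.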
# [6] = NCI Yeast Anticancer Drug Screen. Data for the mlh1 rad18 strain (AID 175); conditions: S. cerevisiae mlh1 rad18 strain growth inhibition; at 50.0 µM; stronger effect = higher value
# Summary of the method: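 Test agents were incubated with a yeast strain of defined genotype (DNA damage repair defect). Inhibition of growth was derived by comparison with vehicle-exposed cultures.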
Structure (SMILES),growth inhibition [1] [%],growth inhibition [2],growth inhibition [3] [%],growth inhibition [4] [%],growth inhibition [5] [%],growth inhibition [6] [%]
COc1ccc(/C=C2\CCC(C)(CN(C)C)C2=O)cc1 (stereo not given),36.5,14.6%,8.15,21.1,4.35,43
C1=CC(c2ccccc2)=C(c2ccccc2)C(c2ccccc2)C(c2ccccc2)=C1 (stereo not given),18.2,1.95%,13.2,26.9,-1.05,11.8
CC(=N/N(C)c1ccccc1)/C(C)=N/N(C)c1ccccc1,19.1,6.7%,3.7,3.65,4.35,15.8
O=C(O)c1ccc(OCCOc2ccccc2)c(Cl)c1,31,74.8% (active),61.3,40.2,63.6,61
C/C(=N\NC(=S)N1CCCCCC1)c1nccs1,3.95,0.25%,-1.5,-18,-6.9,2.15
NC(N)=NS(=O)(=O)c1ccc(N)cc1,45,23.9%,26.4,14.3,13.3,13
CC(=O)N[C@@H]1CCC[C@H](NC(C)=O)C1,-9.75,-44.4%,-12.7,-17.1,12.7,-23.9
Cc1ccncc1S(=O)(=O)O,14.6,8.85%,2.3,-12.2,1.7,1.75
CC1(C)OC2CC(=O)OCC23C1CC(=O)C1(C)C3CCC2(C)C(c3ccoc3)OC(=O)C3OC321 (stereo not given),-7.65,1.4%,-0.55,10.1,8.7,18.5
OCCCNc1nc2cc(Cl)ccc2o1,9.2,22.6%,16.1,-31.1,7.9,-14.9
CNc1ccccc1C(=O)N/N=C/c1c(O)ccc2ccccc12,-3.15,18.3%,19,-10.3,36.1,2.45
C=C(C)COB(OCC(=C)C)OCC(=C)C,-6.3,-25.4%,-2.25,1.95,-10.8,-16.2
CC1C(=O)OC(=O)C1C (stereo not given),-11.2,-6.2%,11.5,4,-4.6,8.8
COC(=O)CC(c1ccc(OC)cc1)C(CC(=O)OC)c1ccc(OC)cc1 (stereo not given),-19.2,-29.8%,13.9,15.8,25.9,-20.1
Cc1cccc(N=Nc2ccc(O)c(CN(C)C)c2)c1,-17,8.9%,-0.35,-5.5,29.1,20.2
CC(=O)Nc1ccc(N=C/C=C/c2ccccc2)cc1,-24.6,-56.5%,5.9,2.05,-44.5,2.05
O=c1c2cc([N+](=O)[O-])ccc2n2n1CCCC2,15.1,9.45%,-13.8,16.9,-16,-10.4
N#CCCC(CC#N)N1CCN(C(CC#N)CCC#N)CC1 (stereo not given),-33.5,-48.9%,-11.8,-6.3,-13.1,-19.4
O=C(O)Cc1cccc2c(=O)cc(Cc3ccccc3)oc12,-13.8,-16.6%,-11.5,6.6,20.1,-15
Nc1ccc(/C=C\C(=O)c2ccccc2)cc1,16.4,1.05%,12.1,12.6,4.25,17.4
